Test results taken from PubChem BioAssay (Tox21).
Inconclusive results are not listed. Unmarked numbers belong to inactive results. The source made the active and inactive calls. The call rests on the fitted dose curve; in most records, active means well fitted cell-killing curve with a large enough effect in the repeat runs (not every such curve was filed as active); inconclusive means weak or mixed curves, or effect the other way; inactive means no such curve, though single readings can be large or run the other way.

Assay: qHTS assay to identify small molecule antagonists of the estrogen related receptor signaling pathway with the pleiotropic PPARgamma coactivator (PGC) from Tox21 10K library - cell viability counter screen (AID 1224840); further: nearly all actives have a fitted effect of over 40% in size
Details: PGC/ERR reporter cells viability, CellTiter-Fluor, 17.5 h; series mostly up to 92.4 µM
From the text: National Center for Advancing Translational Sciences [NCATS]
NIH Chemical Genomics Center [NCGC]
U.S. Environmental Protection Agency [EPA]
National Institutes of Environmental Health Sciences [NIEHS]
National Toxicology Program [NTP]
U.S. Food and Drug Administration [FDA]
Estrogen related receptors (ERRs), the first orphan nuclear receptors discovered, play an important role in the control of cellular energy metabolism. ERRs are required for high-energy production in response to the environmental challenges. The pleiotropic PPARgamma coactivator (PGC) is a major partner of ERR and a key regulator in energy homeostasis. Together they have been implicated in the etiology of metabolic disorders such as Type 2 diabetes and metabolic syndrome. ERR-alpha was also identified as an adverse marker for breast cancer progression; ERR-alpha-positive tumors have a poor prognosis. To screen and to identify environmental compounds that perturb the ERR and PGC/ERR signaling pathways could provide valuable information for potential therapeutic or preventive measures in the treatment of metabolic disease. To differentiate true PGC/ERR antagonists or agonist from cytotoxic substances, the assay is multiplexed with cell viability assay.
Tox21 Assay Protocol Summary:
The PGC/ERR cells were dispensed at 2,000 cells/5 ul/well in 1536-well white plates using a Multidrop dispenser. After the assay plates were incubated at a 37 C/5% CO2 incubator for 6 hours, 23 nL of compounds dissolved in DMSO, positive and negative controls or DMSO only was transferred to the assay plate by a pin tool. The plates were incubated at 37 C for 17.5 hours. 1 ul/well of CellTiter-Fluor reagent was added into the assay plates using a Flying Reagent Dispenser. After 30-minute incubation at 37 C/5% CO2, the fluorescence intensity in the plates was measured using a ViewLux plate reader.
On the % scale 0 is the no-effect control and ±100 the full control effect.

Structure (SMILES) | outcome | viability change, negative = cytotoxic
CC(C)(C)c1n[nH]c(=S)n(N)c1=O | inactive | –
CCCCCOC(=O)CCC | inactive | –
Cc1cc(NC(=O)C2=C(O)c3ccccc3S(=O)(=O)N2C)no1 | inactive | –
Cc1ccccc1C(=O)Nc1ccc(C(=O)N2CCCC(N(C)C)c3ccccc32)cc1 (stereo not given) | inactive | –
COc1ccc(OC)c(Cl)c1 | inactive | –
COCCOCCOCCOCCOCCO | inactive | –
CCOC(=O)c1ncn2c1CN(C)C(=O)c1cc(F)ccc1-2 | inactive | –
CC(C)CC(=O)O | inactive | –
NNc1nnc(NN)c2ccccc12 | inactive | –
COc1ccc(-c2cc(=O)c3c(O)cc(O[C@@H]4O[C@H](CO[C@@H]5O[C@@H](C)[C@H](O)[C@@H](O)[C@H]5O)[C@@H](O)[C@H](O)[C@H]4O)cc3o2)cc1O | inactive | –
CC/C=C\CC1=C(C)CCC1=O | inactive | –
CCOC(=O)[C@H](CCc1ccccc1)N[C@@H](C)C(=O)N1C(=O)N(C)C[C@H]1C(=O)O | inactive | –
C=Cc1ccccn1 | inactive | –
NS(=O)(=O)c1cc2c(cc1Cl)CN(C1CCCCC1)C2=O | inactive | –
O=C(O)c1cc(Br)c(O)c(Br)c1 | inactive | –
O=S(O)(O)=S | – | 0.0211% [at 8.39 µM]
O=C1CCCC(=O)O1 | inactive | –
NC(CO)C(=O)NNCc1ccc(O)c(O)c1O (stereo not given) | inactive | –
CCCCCCN | inactive | –
Cc1cc(Cl)c(C)cc1Cl | inactive | –

Structure (SMILES) | outcome | viability change, negative = cytotoxic
Brc1ccc(-c2ccccc2)cc1 | inactive | –
CC1=C(C(=O)O)N2C(=O)[C@@H](NC(=O)[C@H](N)c3ccc(O)cc3)[C@H]2SC1 | inactive | –
CCC(C)(CCC(C)C)C(=O)O (stereo not given) | inactive | –
CCOC(=O)c1ccc(OC(=O)CCCCCN=C(N)N)cc1 | inactive | –
CNS(=O)(=O)CCc1ccc2[nH]cc(C3CCN(C)CC3)c2c1 | inactive | –
COc1cc(N)ccc1C | inactive | –
COCCOC(=O)C1=C(C)NC(C)=C(C(=O)OC(C)C)C1c1cccc([N+](=O)[O-])c1 (stereo not given) | inactive | –
CC(=O)Nc1ccc(S(=O)(=O)Cl)cc1 | inactive | –
Cc1[nH]cnc1-c1ccc(Cl)cc1 | inactive | –
C[C@@H](O)[C@H]1C(=O)N2C(C(=O)O)=C(SCCN=CN)C[C@H]12 | inactive | –
BrCCCCCBr | inactive | –
COC(=O)C1CC(=O)C(C(=O)OC)CC1=O (stereo not given) | – | 11% [at 8.39 µM]
Cc1ccsc1/C=C/C1=NCCCN1C | inactive | –
CC(=O)Nc1cccc(C)c1 | inactive | –
O=C(/N=N/C(=O)OCc1ccccc1)OCc1ccccc1 | inactive | –
Cc1ccccc1N=O | inactive | –
O=C(OCc1ccccc1)C(=O)OCc1ccccc1 | inactive | –
O=C1c2cccc3c2[C@H](CCC3)CN1[C@@H]1CN2CCC1CC2 | inactive | –
O=C1CC(c2ccc(Cl)cc2)CC(=O)N1 | inactive | –
CN(C)CCOCCO | inactive | –
